Four molecules from PubChem BioAssay can be followed below.

Active and inactive are the calls of the source. Unless noted, how the calls were made is not given here.

Experiment [1] concerns Wnt5a (protein binding on small-molecule microarray). The experiment can be described thus: Wnt5a binders on small-molecule microarray, primary screen, biophysical, 635/667 nm fluorescence (AID 1142).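 Further: fluorescence read at 667 nm with signal to noise per printed feature.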 Particulars: 635 nm fluorescence, higher = more signal.
The nature of experiment [2]: cell viability in Huh7 cells, primary screen, cytotoxicity control for HCV replication inhibitor project, CellTiter-Glo luminescence, basal, 48 h (AID 1143).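 Further: Huh7 hepatoma cells carrying a hepatitis C replication reporter with no stimulus; test concentration not given here.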 Particulars: Huh7 HCV replicon, higher = more signal, called active from +8 up or from −8 down. (In ATP-based viability assays light output follows the ATP content of the culture.)
The nature of experiment [3]: P. aeruginosa biofilm formation inhibitors, primary screen, PAO1 strain, BacTiter-Glo luminescence, LB-PBS (AID 1144). Particulars: 12 h, higher = more signal.
A short description of experiment [4]: CREB reporter modulators without forskolin, primary screen, cell-based, PC12, CRE-LacZ reporter, unstimulated (AID 1145). Particulars: no forskolin, luminescence, 4.5 h, higher = more signal, called active from +8 up or from −8 down.
A short description of experiment [5]: CREB reporter modulators under forskolin, primary screen, cell-based, PC12, CRE-LacZ reporter, forskolin-stimulated (AID 1146).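 Further: PC12 cells with 6xCRE LacZ reporter stimulated by forskolin 10 µM; beta-galactosidase reporter signal reflecting CREB driven transcription.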 Particulars: luminescence, 4.5 h, higher = more signal, called active from +8 up or from −8 down.
Experiment [6] deals with Streptavidin (Streptomyces avidinii) (UniProt P22629). The experiment is described as follows: streptavidin binders on small-molecule microarray, primary screen, artefact control for SMM compound annotation, biophysical, 635/667 nm fluorescence (AID 1147).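 Further: signal reflects streptavidin binding to arrayed compounds as a control protein.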 Particulars: streptavidin binding, higher = more signal.
Chain of Streptavidin (Streptomyces avidinii) (P22629 whole entry, looked up): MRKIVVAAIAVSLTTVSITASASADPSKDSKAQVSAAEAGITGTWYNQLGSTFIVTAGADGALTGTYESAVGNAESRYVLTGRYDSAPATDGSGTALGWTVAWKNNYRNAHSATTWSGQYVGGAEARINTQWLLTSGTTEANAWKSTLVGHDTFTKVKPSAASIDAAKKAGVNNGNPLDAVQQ
Experiment [7] can be described thus: small-molecule binders of probe aInhba, primary screen, biochemical, small-molecule microarray, 635/667 nm fluorescence (AID 1148).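 Further: score merges 667nm spot fluorescence with signal-to-noise for antibody binding to printed compounds.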 Particulars: higher = more signal.
Experiment [8] concerns the target Torsin-1A (Homo sapiens) (UniProt O14656). The experiment is described as follows: torsin A binders from cell lysate, primary screen, small-molecule microarray, wild-type, 635/667 nm (AID 1149). Particulars: COS7 hTOR1A-WT lysate, 635 nm fluorescence, higher = more signal.
Experiment [9] has the same target. The experiment is described as follows: small-molecule binders of mutant TOR1A in lysate, primary screen, cell lysate, small-molecule microarray, COS7 lysate, 635/667 nm fluorescence (AID 1150).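 Further: score pools 667 nm emission and signal to noise measuring lysate protein binding.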 Particulars: COS7 hTOR1A mutant lysate, 635 nm fluorescence, higher = more signal.
Experiment [10] deals with Sonic hedgehog protein (Shh). The experiment can be described thus: small-molecule binders of Shh protein, primary screen, biochemical, small-molecule microarray, 635/667 nm fluorescence (AID 1151).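 Further: Shh protein binding to compounds spotted on small-molecule microarray slides; score combines spot fluorescence intensity with signal-to-noise across triplicate slides.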 Particulars: small-molecule microarray binding, 635 nm fluorescence; higher = more signal.
The nature of experiment [11]: E. coli DRC41 culture turbidity changes, primary screen, E. coli filamentation inducer project, strain DRC41, OD650, 48 h (AID 1152).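 Further: E. coli MC1000 strain DRC41 lacking acrAB efflux pump and sulA.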 Particulars: E. coli DRC41 (acrAB sulA), higher = more signal, called active from +8 up or from −8 down.
Experiment [12] can be described thus: small-molecule binders of probe aLefty1, primary screen, biochemical, small-molecule microarray, 635/667 nm fluorescence (AID 1153).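 Further: score merges spot fluorescence with signal-to-noise ratio from the scanned slide images.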 Particulars: higher = more signal.
The nature of experiment [13]: PSAC antagonists in infected red cells, primary screen, cell-based, P. falciparum Indochina, OD700, 1 h (AID 1154). Particulars: P. falciparum Indochina infected RBC osmotic lysis, higher = more signal, called active from +8 up or from −8 down.
The nature of experiment [14]: PSAC antagonists in infected red cells, primary screen, cell-based, P. falciparum Indochina, OD700, 2 h (AID 1155).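 Further: lysis reports solute entry through the parasite surface anion channel PSAC; channel blockers reduce lysis of infected cells.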 Particulars: P. falciparum Indochina infected erythrocytes, osmotic lysis OD700; higher = more signal, called active from +8 up or from −8 down.
The nature of experiment [15]: osmotic lysis modulators in infected erythrocytes, primary screen, PSAC antagonist project, cell-based, P. falciparum Indochina, OD700, 3 h (AID 1156). Particulars: higher = more signal, called active from +8 up or from −8 down.
Experiment [16] can be described thus: PSAC antagonists in infected red cells, primary screen, cell-based, P. falciparum Indochina, OD700, 18 h (AID 1157). Particulars: P. falciparum Indochina infected erythrocytes, osmotic lysis OD700, 18 h; higher = more signal, called active from +8 up or from −8 down.
The nature of experiment [17]: modulators of S6 phosphorylation in cells, primary screen, cell-based, A549, cytoblot, luminescence, serum-stimulated (AID 1158).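 Further: serum-stimulated A549 lung adenocarcinoma cells; signal is phosphorylated S6 detected by cytoblot immunostaining with HRP secondary.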 Particulars: A549 phospho-S6 cytoblot, 5 h, higher = more signal.
Experiment [18] addresses NADPH oxidase 2 (Homo sapiens) (UniProt P04839). The experiment is described as follows: NOX2-dependent H2O2 signal modulators, primary screen, NOX inhibitor project, cell-based, HEK293-NOX2, PMA-stimulated, Amplex Red fluorescence (AID 1159). Further: test concentration not given here. Particulars: 45 min, higher = more signal, called active from +8 up or from −8 down.
Experiment [19] concerns the target NADPH oxidase 4 (Homo sapiens) (UniProt Q9NPH5). The experiment can be described thus: NOX4-dependent H2O2 signal modulators, primary screen, NOX inhibitor project, cell-based, HEK293-NOX4, tetracycline-induced, Amplex Red fluorescence (AID 1160). Particulars: 45 min, higher = more signal, called active from +8 up or from −8 down.
The target of experiment [20] is NADPH oxidase 5 (Homo sapiens) (UniProt Q96PH1). The experiment is described as follows: NOX5-dependent H2O2 signal modulators, primary screen, NOX inhibitor project, cell-based, HEK293-NOX5, Amplex Red fluorescence (AID 1161). Particulars: HEK293-NOX5, ionomycin, 45 min, higher = more signal.
Chain of NADPH oxidase 5 (Homo sapiens) (Q96PH1 whole entry, looked up): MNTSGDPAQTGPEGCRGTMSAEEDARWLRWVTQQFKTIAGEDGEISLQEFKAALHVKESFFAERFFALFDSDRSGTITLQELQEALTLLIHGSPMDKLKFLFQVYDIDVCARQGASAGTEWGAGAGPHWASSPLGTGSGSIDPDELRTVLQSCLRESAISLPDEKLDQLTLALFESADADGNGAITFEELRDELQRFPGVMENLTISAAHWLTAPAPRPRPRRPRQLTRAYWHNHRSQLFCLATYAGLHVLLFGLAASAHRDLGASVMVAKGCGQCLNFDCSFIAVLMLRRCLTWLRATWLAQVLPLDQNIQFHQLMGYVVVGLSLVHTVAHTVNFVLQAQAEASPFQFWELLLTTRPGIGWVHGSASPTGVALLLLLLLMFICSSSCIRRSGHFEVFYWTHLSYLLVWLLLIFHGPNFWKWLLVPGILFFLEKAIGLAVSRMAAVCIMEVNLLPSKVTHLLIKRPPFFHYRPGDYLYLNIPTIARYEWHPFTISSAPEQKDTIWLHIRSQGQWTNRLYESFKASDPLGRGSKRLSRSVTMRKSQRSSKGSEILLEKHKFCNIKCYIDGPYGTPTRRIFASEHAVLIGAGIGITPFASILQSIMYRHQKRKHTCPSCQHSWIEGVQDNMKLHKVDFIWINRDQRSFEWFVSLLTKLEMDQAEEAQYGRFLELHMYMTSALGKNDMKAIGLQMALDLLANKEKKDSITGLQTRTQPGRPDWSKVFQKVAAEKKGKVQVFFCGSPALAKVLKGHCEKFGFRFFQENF

Chain of Torsin-1A (Homo sapiens) (O14656 whole entry, looked up): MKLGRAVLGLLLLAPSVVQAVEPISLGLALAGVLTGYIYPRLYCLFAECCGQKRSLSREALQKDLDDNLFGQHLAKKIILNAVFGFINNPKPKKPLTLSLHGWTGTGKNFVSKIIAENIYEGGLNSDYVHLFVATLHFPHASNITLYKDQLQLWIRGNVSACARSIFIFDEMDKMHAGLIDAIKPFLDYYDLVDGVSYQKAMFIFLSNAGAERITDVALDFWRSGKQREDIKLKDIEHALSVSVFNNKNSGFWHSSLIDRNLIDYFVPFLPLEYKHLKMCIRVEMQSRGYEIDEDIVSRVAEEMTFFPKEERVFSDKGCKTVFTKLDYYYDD
Chain of NADPH oxidase 2 (Homo sapiens) (P04839 whole entry, looked up): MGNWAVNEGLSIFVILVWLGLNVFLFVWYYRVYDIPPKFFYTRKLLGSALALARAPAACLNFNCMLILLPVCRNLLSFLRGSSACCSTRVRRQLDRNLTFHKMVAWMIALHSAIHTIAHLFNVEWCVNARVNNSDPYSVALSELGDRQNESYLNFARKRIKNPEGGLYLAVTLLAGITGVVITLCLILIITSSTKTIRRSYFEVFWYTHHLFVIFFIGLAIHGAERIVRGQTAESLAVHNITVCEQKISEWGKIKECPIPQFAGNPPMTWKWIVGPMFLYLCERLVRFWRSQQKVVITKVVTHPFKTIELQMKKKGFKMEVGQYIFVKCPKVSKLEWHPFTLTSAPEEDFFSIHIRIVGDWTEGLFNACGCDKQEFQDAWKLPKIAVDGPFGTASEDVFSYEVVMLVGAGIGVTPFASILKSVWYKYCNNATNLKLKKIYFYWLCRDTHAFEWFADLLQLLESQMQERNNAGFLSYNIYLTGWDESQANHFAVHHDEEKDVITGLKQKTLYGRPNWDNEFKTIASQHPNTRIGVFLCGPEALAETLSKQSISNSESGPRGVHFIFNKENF
Chain of NADPH oxidase 4 (Homo sapiens) (Q9NPH5 whole entry, looked up): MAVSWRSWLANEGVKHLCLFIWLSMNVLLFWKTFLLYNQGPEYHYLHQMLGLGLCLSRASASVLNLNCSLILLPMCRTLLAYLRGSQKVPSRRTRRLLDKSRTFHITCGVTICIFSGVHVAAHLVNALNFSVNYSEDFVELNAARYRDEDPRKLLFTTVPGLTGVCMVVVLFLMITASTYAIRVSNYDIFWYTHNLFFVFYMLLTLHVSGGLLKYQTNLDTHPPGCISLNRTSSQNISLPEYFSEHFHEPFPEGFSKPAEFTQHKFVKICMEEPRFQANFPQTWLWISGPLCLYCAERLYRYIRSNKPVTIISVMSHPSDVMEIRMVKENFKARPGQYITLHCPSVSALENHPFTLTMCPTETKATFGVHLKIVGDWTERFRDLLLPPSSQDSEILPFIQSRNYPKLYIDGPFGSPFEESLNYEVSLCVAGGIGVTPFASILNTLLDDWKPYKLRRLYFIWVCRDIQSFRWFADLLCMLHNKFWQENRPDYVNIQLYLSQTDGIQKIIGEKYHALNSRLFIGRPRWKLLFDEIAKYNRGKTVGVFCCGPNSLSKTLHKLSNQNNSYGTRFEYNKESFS

Regarding `C=CC[C@@]1(C(=O)N2CCCCC2)N=C(c2ccc(OCCCO)cc2)O[C@@H]1c1ccccc1N=[N+]=[N-]`, the composite z-score in [1] is 0.288; in [6], 1.18; in experiment [7] it was 0.0391; with Torsin-1A (Homo sapiens) [8] it was -0.151; with Torsin-1A (Homo sapiens) [9], 1.03; in experiment [10], -0.0797. In experiment [12], this molecule gave a composite z-score of 0.407. In addition, the z-score was -4.35 (inactive) in [2]; -0.588 (inactive) in experiment [3]; 4.01 (inactive) in [4]; -1.53 (inactive) in [5]; 0.432 (inactive) in [11]; 31.2 (active) in [13]. The z-score is 27.2 (active) in experiment [14]; 1.27 (inactive) in [15]; 6.5 (inactive) in [16]; 0.995 in experiment [17]; -1.67 (inactive) in [18]; 0.378 (inactive) in [19]. In addition, the z-score in experiment [20] was -1.88.
For `[N-]=[N+]=NCc1ccccc1[C@@H]1OC(c2ccc(OCCCO)cc2)=N[C@]1(CCS(=O)(=O)c1ccccc1)C(N)=O`, the composite z-score in [1] was found to be 1.2; in experiment [6] it was 0.982; in experiment [7] it was 0.393; with Torsin-1A (Homo sapiens) [8] it was 1.41; with Torsin-1A (Homo sapiens) [9], 1.26; in [10], 0.99. In addition, the composite z-score in experiment [12] turned out to be 0.428. Further, the z-score in [2] was -0.369 (inactive); in experiment [3], 1.47 (inactive); in experiment [4], -0.128 (inactive); in [5] it was -0.785 (inactive); in experiment [11], 1.06 (inactive); in [13], 26.4 (active). The z-score in experiment [14] was 14.7 (active); in [15], 0.618 (inactive); in experiment [16] it was 1.75 (inactive); in [17] it was -0.353; in [18], -0.282 (inactive); in experiment [19], 1.13 (inactive). This molecule also displayed a z-score in experiment [20] of 2.23.
`COC(=O)C(CC#Cc1ccc2c(c1)[C@]1(C(=O)N2)[C@H](c2ccccc2OCCO)N2[C@H](c3ccccc3)[C@H](c3ccccc3)OC(=O)[C@H]2[C@@H]1C(N)=O)C(=O)OC`: the composite z-score in experiment [1] worked out at 0.136; in [6], 1.5; in [7], 1.26; in the experiment with Torsin-1A (Homo sapiens) [8], 0.412; with Torsin-1A (Homo sapiens) [9], 0.434; in [10] it was 0.111. In experiment [12], this molecule had a composite z-score of 1.81. The z-score was -5.98 (inactive) in experiment [2]; 0.502 (inactive) in experiment [3]; -0.0515 (inactive) in [4]; 1.02 (inactive) in [5]; 0.793 (inactive) in [11]; 7.57 (inactive) in [13]. Further, the z-score was 2.02 (inactive) in experiment [14]; 1.44 (inactive) in experiment [15]; 1.2 (inactive) in [16]; -0.0528 in [17]; 2.12 (inactive) in [18]; 0.696 (inactive) in experiment [19]. Moreover, the z-score in experiment [20] came out at 1.51.
With `CC(C)(C)OC(=O)CC[C@]1(C(=O)NCCN2CCOCC2)COC(c2ccc(OCCCO)cc2)=N1`, the composite z-score was found to be 0.681 in experiment [1]; 0.344 in experiment [6]; 0.0227 in [7]; 0.717 with Torsin-1A (Homo sapiens) [8]; 1.37 with Torsin-1A (Homo sapiens) [9]; 0.998 in [10]. Further, the composite z-score in experiment [12] was determined as 0.319. Further, the z-score in [2] is -0.102 (inactive); in experiment [3] it was -0.192 (inactive); in experiment [4] it was 0.157 (inactive); in [5], -0.168 (inactive); in experiment [11], 1.04 (inactive); in experiment [13] it was 18.7 (active). Also, the z-score in experiment [14] is 2.01 (inactive); in [15], 0.0229 (inactive); in experiment [16] it was 0.791 (inactive); in [17], -0.395; in experiment [18], -2.08 (inactive); in [19], 0.08 (inactive). In addition, the z-score in experiment [20] is -0.137.
